Reference: PubChem BioAssay AID1508621 (National Center for Advancing Translational Sciences (NCATS), 2021)
Inconclusive results are not listed. Activity calls are given as the source filed them. Calls come from the whole dose curve; as a rule, active = well fitted inhibition curve with a large enough effect; inconclusive = small, poorly fitted or top-dose-only effect; inactive = no such curve, though single readings can be large or run the other way.

assay: Confirmatory qHTS for Identification of Small Molecule Inhibitors of Huntingtin Promoter Activity; settings: HEK293 HTT promoter firefly luciferase reporter, 24 h; series mostly up to 57.5 µM; activity change, negative = inhibition: at the top concentration; note: nearly all actives have a fitted effect of over 65% in size;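 for activity change, negative = inhibition: 0% = vehicle control and -100% = zero luminescence signal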
Procedure, shortened: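 HEK293 luciferase reporter cells, 2,500/well, cultured 24 h, then exposed to compounds at up to 57.5 uM final for 24 h at 37C. Firefly luciferase luminescence read; normalized to vehicle (0%) and zero RLU (-100%).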
Potency is the fitted concentration of half-maximal effect.

Potency, active:
CCCCOC(=O)c1ccc(NC(=O)c2sc3nc(C)cc(C)c3c2N)cc1 12000 nM
COc1cc2nc(N3CCCN(C)CC3)nc(NC3CCN(Cc4ccccc4)CC3)c2cc1OC 26900 nM
COCCn1c2c([n+](Cc3cnccn3)c1C)C(=O)c1ccccc1C2=O 95.3 nM
COC(=O)c1c(C)oc2ccc(N(C(=O)c3ccncc3)S(=O)(=O)c3ccc(OC)cc3)cc12 3790 nM
O=S(=O)(c1ccc(-c2csc(=Nc3ccc(OC(F)(F)Cl)cc3)n2CCCO)cc1)N1CCCC1 1900 nM
CCN(CC)S(=O)(=O)c1ccc(NC(=O)CCc2c(C)nc3cc(-c4ccc(Cl)cc4)nn3c2C)cc1 301 nM

Activity change, negative = inhibition, inactive:
COc1ccccc1C1Nc2c(sc3nc(C)cc(C)c23)C(=O)N1c1ccccc1 (stereo not drawn) 25.8%
Cc1cccc(S(=O)(=O)Nc2cccc(-c3ccc(N4CCCCC4)nn3)c2)c1 -15.6%
COc1cccc(CNC(=O)c2ccc3nc(N4CCCCC4)sc3c2)c1OC -26.3%
CC=C1NC(=O)[C@H]2CSSCCC=C[C@H](CC(=O)N[C@H](C(C)C)C(=O)N2)OC(=O)[C@H](C(C)C)NC1=O 9.87%
Cc1cccc(N2CCN(C(=O)c3ccc(NC(=O)c4nsc5ccccc45)cc3)CC2C)c1 (stereo not drawn) -63.2%
CCCS(=O)(=O)NCCc1sc2nc(-c3ccc(F)cc3)nn2c1C -27.6%
O=C(CSc1nccn1Cc1ccco1)Nc1cc(C(F)(F)F)ccc1Cl -16%
O=C(CN1c2ccc(Br)cc2-c2ccccc2S1(=O)=O)N1CCCCC1 28.6%
Cc1ccc(CN(C(=O)c2ccc(OCC(C)C)cc2)c2ccccn2)o1 57.7%
COc1ccc(NC(=O)Cn2c(SCc3ccc(F)cc3)nc3cccnc32)cc1OC -9.83%
COc1ccc(NC(=O)Cn2c(SCc3ccc(C)cc3)nc3cccnc32)cc1OC -6.27%
C#C[C@]1(O)CC[C@H]2[C@H]3CCc4cc(OC)ccc4[C@H]3CC[C@@]21C -8.88%
Cc1ccc(S(=O)(=O)Nc2cccc(-c3ccc(N4CCCCC4)nn3)c2)s1 -21.3%
Cn1c(NCCN(CCO)CCCc2ccc([N+](=O)[O-])cc2)cc(=O)n(C)c1=O -2.78%
COc1ccc(Cn2c(CO)cnc2SCc2ccc(F)cc2)cc1 -8.93%
O=C(O)c1cc(-n2c(/C=C\c3ccc(F)cc3)nc3ccccc3c2=O)ccc1Cl 17.8%
COc1ccc(-n2c(/C=C/c3cccc4ccccc34)nc3ccccc3c2=O)cc1Cl -19.7%
Cc1ccc(C)c(-n2nnc(C(=O)Nc3ccc(Br)cc3)c2C)c1 -18.6%
COc1ccc(NC(=O)Cn2nc(-c3ccncc3)ccc2=O)cc1Cl 0.17%
NC(=O)Nc1cc(-c2ccc(CN3CCOCC3)cc2)sc1C(N)=O 16.2%
CCCCC(=O)Nc1cccc(-c2nc3ccccc3s2)c1 36.5%
CCc1ccc(-n2c(SCC(=O)NC(C)CC)nc3n[nH]c(C)c3c2=N)cc1 (stereo not drawn) -17.2%
Cn1cc(CNCC2CCN(c3ncc(C(=O)NO)cn3)CC2)c2ccccc21 16.7%
CCOc1ccc(-n2c(/C=C/c3cccc(F)c3)nc3cc(OC)c(OC)cc3c2=O)cc1 -22.7%
O=C(C=Cc1ccc(O)cc1)c1ccc(O)cc1O 20%
COc1ccc([C@@H]2CNC(=O)C2)cc1OC1CCCC1 -7.15%
CC(C)[C@H](CO)Nc1nc(Nc2ccc(C(=O)O)c(Cl)c2)c2ncn(C(C)C)c2n1 -5.69%
CCOc1ccc(C(=O)N(Cc2cc(OC)c(OC)c(OC)c2)c2ccccn2)cc1 -18.3%
COC(=O)C1=C(C)NC(C)=C(C(=O)OCC(C)=O)C1c1ccccc1[N+](=O)[O-] (stereo not drawn) 7.3%
Cc1ccc(-n2ncc3c(N(CCO)Cc4ccccc4)ncnc32)cc1 15.7%
Cc1ccc(N2C(=O)C(CC(=O)Nc3ccccc3)N(CCC3=CCCCC3)C2=O)cc1 (stereo not drawn) -1.96%
CCOc1ccccc1NC(=O)C(=O)c1cc(C)n(-c2ccc(F)cc2)c1C 37.3%
